# Measured values as given in PubChem BioAssay AID1578 (Sanford-Burnham Center for Chemical Genomics, 2009).
# In all, about 290,000 compounds went through this assay and about 3,000 (1%) were called active. No stated cut-off is given here; in the data, active means inhibition mostly above about 36% (no sharp cut-off); inactive means mostly below about 34%. What follows is part of a selection rich in actives, with near analogues and random picks from the rest.
# Assay: NOD1 signaling inhibitors, primary screen, cell-based, luminescence, uHTS (AID 1578);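 further: HEK-293T reporter cells stimulated with the NOD1 agonist gamma-tri-DAP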
# Conditions: NOD1-driven NF-kB luciferase reporter cells, at 4 µM, hits give high values
row,SMILES,inhibition
1,COCC1CCN(C(=O)c2cc(COc3ccc(OC)c4ccccc34)on2)C1 (stereo not drawn),-73.2% (inactive)
2,N#C/C(=C\c1cc([N+](=O)[O-])ccc1Cl)C(N)=O,-44.7% (inactive)
3,O=C(Nc1ccccc1)c1c(F)cccc1F,-2.4% (inactive)
4,COc1ccc(C2NCCc3cc(OC)c(OC)cc32)cc1OC (stereo not drawn),-2.7% (inactive)
5,CCOC(=O)CNC(=O)CSc1nnc(NC(=O)c2ccc(C)cc2)s1,44.8% (active)
6,Cc1nnc(NC(=O)Nc2cccc(Cl)c2)s1,-14.6% (inactive)
7,N#Cc1c(Cl)nsc1NC(=O)c1ccccc1,89.1% (active)
8,CCOC(=O)c1c(/N=C/c2ccccc2O)sc2c1CCC2,8.8% (inactive)
9,CC(C)(C)C(=O)NC1(C(F)(F)F)NC(=O)N(c2ccccc2F)C1=O (stereo not drawn),2.6% (inactive)
10,Cc1[nH]c2ccccc2c1C(=O)C(=O)N(C)C1CCCCC1,-23.5% (inactive)
11,COCC(=O)OCn1nnc2ccccc2c1=O,3.6% (inactive)
12,O=C1/C(=C/c2cccs2)COc2ccccc21,-19% (inactive)
13,Cc1ccnc(Cc2ccccc2)n1,-4.5% (inactive)
14,COc1ccccc1-c1cc(-c2ccccc2)nc(=O)[nH]1,-2.4% (inactive)
15,COCCCN=C1NN=C(c2cc(C)n(-c3ccccc3F)c2C)CS1,10.1% (inactive)
16,O=C(N/N=C/C(Br)=C/c1ccccc1)c1cccnc1,10.1% (inactive)
17,Cc1ccc(NC(=O)CN2C(=O)S/C(=C\c3ccc(C(=O)O)cc3)C2=O)cc1,-12.7% (inactive)
18,COc1ccc(-c2cc(C(=O)N/N=C(\C)c3ccco3)c3ccccc3n2)c(OC)c1,-42.5% (inactive)
19,CC(=O)Nc1cccc(NC(=S)Nc2ccc(F)c(Cl)c2)c1,3% (inactive)
20,CC(=O)c1ccc(S(=O)c2ccccc2)cc1 (stereo not drawn),-22.4% (inactive)
21,Cc1ccccc1NC(=O)c1ccccc1-c1ccccc1,-24.9% (inactive)
22,Nc1nc(Cl)cc(N2CCC(c3cc(-c4ccc(Cl)cc4Cl)n[nH]3)CC2)n1,34.5% (inactive)
23,COc1ccc(-n2c(C)cc(/C=C3/SC(=O)N(CC(=O)N4CCOCC4)C3=O)c2C)cc1,-15% (inactive)
24,CCCCOC(=O)C1C2C=C[C@]3(CN(C(C)c4ccc(OC)cc4)C(=O)[C@H]13)O2 (stereo partly drawn),11.8% (inactive)
25,CCCC(=O)NCC(c1cccs1)S(=O)(=O)c1ccc(Cl)cc1 (stereo not drawn),-18% (inactive)

row,SMILES,inhibition
1,CC(C)(C)c1ccc(C(=O)OC/C(O)=C(\C#N)c2nc3ccccc3s2)cc1,92% (active)
2,O=C1CCCN1CCC(=O)N1CCCC(Nc2ccc(F)c(F)c2)C1 (stereo not drawn),-39.2% (inactive)
3,CCN(c1ccccc1)S(=O)(=O)c1ccc2c(c1)CC(C)N2C(=O)C1CC1 (stereo not drawn),-12.9% (inactive)
4,Nc1[nH]n2c(=O)cc(-c3ccccc3)nc2c1N=Nc1ccc(S(N)(=O)=O)cc1,-26% (inactive)
5,O=C(NN/C(=N/S(=O)(=O)c1ccc(Cl)cc1)c1ccccc1)c1ccc(O)cc1,-79.7% (inactive)
6,Nc1ccccc1C#CCCCCO,-18.4% (inactive)
7,C=CCn1c(SCCOc2ccc(OC)cc2)nnc1C(C)NC(=O)c1ccc(OC)cc1 (stereo not drawn),5.8% (inactive)
8,Cc1cc(Cl)ccc1NC(=S)N1CCN(Cc2ccccc2)CC1,-13.4% (inactive)
9,Cc1onc(-c2ccccc2)c1C(=O)N/N=C(\N)COc1ccc(Cl)cc1,-17.2% (inactive)
10,CCOc1ccc(NC(=O)Nc2cccn(Cc3ccccc3)c2=O)cc1,44.3% (active)
11,Cc1ccc(/C=N/Nc2ccc3ccccc3n2)o1,25.7% (inactive)
12,N#C/C(=N\Nc1ccc(Cl)cc1)C(=O)c1ccsc1,75.6% (active)
13,CCN(CC(=O)NCc1ccc(Cl)cc1)C(=O)/C=C/c1cccs1,-23.9% (inactive)
14,O=C(CCN1C(=O)C2CC=C(Cl)CC2C1=O)NC1CCCCC1 (stereo not drawn),-1.2% (inactive)
15,CC1=CN2C(=N)/C(=C/c3ccc(Sc4ccc(Cl)cc4)o3)C(=O)N=C2S1,76.7% (active)
16,CC(=O)Nc1cc(-c2ccc(Cl)cc2)nn1-c1ccccc1,-11.7% (inactive)
17,Cc1[nH]c2ccccc2c1C(=O)/C=C\c1ccccc1Cl,-16.5% (inactive)
18,CCOC(=O)N/N=C/c1cn(CCCOc2ccc(C)cc2)c2ccccc12,31.1% (inactive)
19,O=C(Nc1nc(-c2ccccc2)c(-c2ccccc2)o1)c1ccc(F)cc1,97.4% (active)
20,N/C(=N/S(=O)(=O)c1ccccc1)c1cccc([N+](=O)[O-])c1,2% (inactive)
21,Nc1[nH]c(N=NC(=O)c2ccccc2)c2ccccc12,-58.4% (inactive)
22,CCOC(=O)C(=Cc1ccccc1OC)C(=O)OCC,47.6% (active)
23,O=C(c1cc2ccccc2oc1=O)N(Cc1ccccc1)Cc1ccc2c(c1)OCO2,50.1% (active)
24,CC1CSc2ccccc2NC1=S (stereo not drawn),-19.1% (inactive)
25,O=C(NCCNC(=O)c1ccco1)c1ccco1,5% (inactive)

row,SMILES,inhibition
1,COc1ccc(CCNC(=O)CCS(=O)(=O)c2ccc3c(c2)oc(=O)n3C)cc1OC,-25.6% (inactive)
2,Cc1ccc(OCC(=O)Nc2ccc(N3CCN(C(=O)c4ccco4)CC3)cc2)cc1C,-9.9% (inactive)
3,COc1cc2c(=O)n(CCC(=O)NCC3CCCO3)c(=O)n(CC(=O)Nc3ccc(C)c(C)c3)c2cc1OC (stereo not drawn),-11.3% (inactive)
4,CCN1CCN(c2ncnc3sc(C)c(-c4ccccc4)c23)CC1,-8.6% (inactive)
5,O=C(O)c1cccc(-c2nc3ccccc3[nH]2)c1,61.9% (active)
6,CC(C)Cn1c(SCC(=O)N2CCCc3ccccc32)nc2ccccc2c1=O,-2.1% (inactive)
7,c1ccc(NC2=NCCN2CC2CCCC2)cc1,-17.2% (inactive)
8,CCC(CC)c1nc(NCCC(=O)O)c2ccccc2n1,-13.4% (inactive)
9,CN(C)S(=O)(=O)Oc1ccc(C(=O)Nc2cccc(Cl)c2)cc1,-35.9% (inactive)
10,Cc1cc(Cl)cc(C)c1OCCNCc1ccccc1,-43.1% (inactive)
11,COc1cccc(NC(=O)Nc2nc(SC)ns2)c1,-38% (inactive)
12,O=C(CCn1c2c(c3ccccc31)CCCC2)NNC(=O)c1ccccc1Cl,-15.4% (inactive)
13,Cc1ccccc1N(C(=O)Cc1ccsc1)C(C(=O)NC1CCCCC1)c1ccc(F)cc1 (stereo not drawn),-25.2% (inactive)
14,O=C(Nc1ncc([N+](=O)[O-])s1)c1cccc([N+](=O)[O-])c1,10.4% (inactive)
15,CCOC(=O)c1c(CCl)nc2ccccc2c1C,-9.2% (inactive)
16,CCN(CC)C(=S)SSC(=S)N(CC)CC,91.1% (active)
17,O=C(O)c1ccc(N=Cc2c(O)ccc3oc4c(c23)CCCC4)cc1,60% (active)
18,COc1ccc(CCNC(=O)c2ccc3c(c2)N(Cc2ccc(F)cc2)CCS3)cc1OC,-34.1% (inactive)
19,COc1cccc(NS(=O)(=O)c2cc3c(cc2C)N(C)CCO3)c1,-2.7% (inactive)
20,COC(=O)C1CCN(C(=O)/C(C)=C\c2ccccc2)CC1,-32.2% (inactive)
21,COc1ccc2c(c1)c1ccc3c(c1n2C)C(=O)C=CC3=O,0.4% (inactive)
22,O=C(NCCCNC(=O)C(F)(F)C(F)F)C(F)(F)C(F)F,-3.6% (inactive)
23,CCCc1nnc(NC(=O)CCC(=O)N2CCN(Cc3cc(F)ccc3OC)CC2)s1,-10.4% (inactive)
24,COc1ccc(C(=O)N/C(=C\c2ccccc2)C(=O)Nc2ccc(C(=O)O)cc2)cc1,0.4% (inactive)
25,COc1cc(CN2CCCCCC2)cc(OC)c1OC,-23% (inactive)

row,SMILES,inhibition
1,CC(=O)N1c2ccccc2C(C)(c2ccccc2)CC1(C)C (stereo not drawn),0.7% (inactive)
2,CCOC(=O)C1=C(C)N=c2s/c(=C/c3ccccc3)c(=O)n2C1c1ccc(OC)c(OC)c1 (stereo not drawn),-27.7% (inactive)
3,CCN1CCN(c2nc3ccccc3nc2C(C#N)C(=O)OC2CCCCC2)CC1 (stereo not drawn),81.8% (active)
4,COc1ccc(-c2nsc3c(N4CCCCC4)ncnc23)cc1,46.2% (inactive)
5,COc1ccc2nc(N/C(N)=N/C(=S)Nc3ccccc3)nc(C)c2c1,29.9% (inactive)
6,O=C(NCc1ccccc1)C1COc2ccccc2O1 (stereo not drawn),-48.6% (inactive)
7,CCOC(=O)[C@@H]1[C@H]2COc3ccc(Br)cc3[C@H]2N2C(=O)N(c3ccc(C)cc3)C(=O)[C@]12C,-18.3% (inactive)
8,CCSc1nsc(NC(=O)Nc2cccc(OC)c2)n1,52.2% (inactive)
9,O=C(O)c1cccc(C(=O)c2cccc(C(=O)O)c2)c1,-26.4% (inactive)
10,CC(=O)N1CCc2cc(S(=O)(=O)Nc3cccc(C(F)(F)F)c3)ccc21,30.6% (inactive)
11,Oc1ccc2ccccc2c1N=Nc1nccs1,106% (active)
12,CCOc1ccc(-n2c(-c3ccccc3)nnc2-c2ccccc2)cc1,8.2% (inactive)
13,N/N=c1\sc2ccccc2n1-c1ccccc1,2.6% (inactive)
14,Cc1ccc(OS(=O)(=O)c2c(C)nn(C)c2Cl)c(C)c1,-19.4% (inactive)
15,Cc1sc(NC(=O)Nc2ccccc2)c(C(N)=O)c1C,-40.3% (inactive)
16,CCCCn1c(SCC(=O)N2CCOCC2)nc2ccccc2c1=O,-11.7% (inactive)
17,CNc1cc(C)nc(N2CCOCC2)n1,-5.2% (inactive)
18,Cc1oc(-c2ccc3c(c2)OCCO3)cc1C(=O)O,89.2% (active)
19,Cc1sc(NC(=O)CCl)c(C(=O)c2ccccc2)c1C,60.9% (active)
20,CCN(CC)S(=O)(=O)c1ccc2c(c1)c(=O)c(C(=O)NCCOC)cn2C,-12.6% (inactive)
21,Cc1nnc(NC(=O)CCS(=O)(=O)Cc2ccccc2)s1,-5.2% (inactive)
22,CCN(CC)C(=O)c1ccc(-c2nnc(Nc3ccc(C(=O)N(C)C)cc3)c3ccccc23)cc1,37.7% (inactive)
23,CC1Cc2ccccc2N1CC(=O)NC(=O)NCc1ccco1 (stereo not drawn),-5.2% (inactive)
